Measured values published in PubChem BioAssay AID2057 (The Scripps Research Institute Molecular Screening Center, 2009).
Hit rate of the full screen: of about 320,000 compounds, about 2,100 (0.66%) were called active.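 The calls were made as follows: active = inhibition above the mean inhibition of all tested compounds plus 3 SD, set per campaign (cut at about 40% in these data); inactive = the rest.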 The list comes from a sample in which actives are over-represented; it also holds similar structures and randomly drawn compounds.

Each compound was assayed against Induced myeloid leukemia cell differentiation protein Mcl-1 (Homo sapiens) (UniProt Q07820) (assay: MCL1-BIM peptide interaction disruptors – biochemical, fluorescence polarization, primary screen (AID 2057;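 also: 0% = DMSO wells and 100% = unlabeled Bim-BH3 peptide control; higher means more loss of mP so more displacement of Bim peptide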)). Settings: GST-MCL1 / FITC-Bim-BH3 fluorescence polarization; at 10.9 µM; active compounds read high.
Sequence of Induced myeloid leukemia cell differentiation protein Mcl-1 (Homo sapiens) (Q07820 whole entry, looked up): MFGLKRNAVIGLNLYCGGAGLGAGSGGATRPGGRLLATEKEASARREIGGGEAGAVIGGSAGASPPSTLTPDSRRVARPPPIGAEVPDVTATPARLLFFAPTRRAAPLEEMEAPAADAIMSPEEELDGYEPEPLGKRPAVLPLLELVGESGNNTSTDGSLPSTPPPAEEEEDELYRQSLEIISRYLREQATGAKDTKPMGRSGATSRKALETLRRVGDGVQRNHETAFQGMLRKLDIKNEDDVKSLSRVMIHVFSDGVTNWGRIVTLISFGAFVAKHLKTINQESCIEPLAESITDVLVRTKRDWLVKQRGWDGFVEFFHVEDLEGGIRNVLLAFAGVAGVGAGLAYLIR
In the case of `Cn1ccs/c1=N\S(=O)(=O)c1ccc(C(C)(C)C)cc1`, the inhibition was 5.09% (inactive).
With `O=C(Cn1c(NCCO)nc2ccccc21)c1ccc(Cl)cc1Cl` the inhibition was -2.09% (inactive).
With `Cc1cc(C)c(/C=C2\C(=O)Nc3ccccc32)[nH]1` the inhibition was 180% (active).
For `NC(=O)C1=C[C@@H](c2ccc3c(c2)OCO3)C[C@@H](OCCCCO)O1`, the inhibition was 12.6% (inactive).
For `COc1ccc(C2CC(c3ccc(C)cc3)Nc3nc(N)nn32)cc1` (configuration not stated), the inhibition was -0.86% (inactive).
`c1ccc(CSc2nnc(-c3ccco3)c(-c3ccco3)n2)cc1` was tested, and the inhibition was 82.3% (active).
In the case of `C=CCNc1nnc(C)c2ccccc12`, the inhibition was -0.12% (inactive).
For `CCC(C)[C@H]1COCCS(=O)(=O)N1Cc1ccc(C)cc1` (some centres not stated), the inhibition was -11.6% (inactive).
In the case of `Cc1ccc(NS(=O)(=O)c2ccc(F)cc2)nc1`, the inhibition was 1.22% (inactive).
In the case of `CC(NC(=O)CSc1nc2c(cc1C#N)CN(C)CC2)c1ccccc1` (configuration not stated), the inhibition was 45% (active).
`CCOC(=O)N1CCN(Cc2nnc(-c3ccccc3Cl)o2)CC1` was tested, and the inhibition was 2.02% (inactive).
With `O=C(NCCc1ccccc1)C1CC1` the inhibition was 3.41% (inactive).
In the case of `CN(C)/C=C1/Nc2ccccc2C1=O`, the inhibition was 5.28% (inactive).
In the case of `CCC(=O)c1cc(F)ccc1OCC(=O)Nc1ccc2c(c1)OCCO2`, the inhibition was -2.34% (inactive).
With `CC1(C)CCc2nc(SCc3ccccc3)c(C#N)cc2C1` the inhibition was -2.93% (inactive).
For `CCCn1c(C(C)Nc2nc(-c3ccc(C)cc3)cs2)nc2cc(Cl)c(N3CCCCC3)cc21` (configuration not stated), the inhibition was 5.75% (inactive).
With `COc1ccccc1NC(=O)COC(=O)Cc1ccc(S(=O)(=O)N2CCCCC2)s1` the inhibition was -0.05% (inactive).
With `COc1ccc(OC)c(C(C)NC(=S)Nc2ccc(S(=O)(=O)Nc3ncccn3)cc2)c1` (configuration not stated) the inhibition was 5.87% (inactive).
`Cc1ccc(S(=O)(=O)N[C@@H](Cc2ccccc2)C(=O)N2CCC(C(=O)N[C@H](C(=O)O)C(C)O)CC2)cc1` (some centres not stated) was tested, and the inhibition was -6.49% (inactive).
With `CC(OC(=O)c1ccc2noc(-c3ccccc3)c2c1)C(N)=O` (configuration not stated) the inhibition was -8.19% (inactive).
With `O=c1[nH]c2ccccc2n2c(-c3ccccc3)nnc12` the inhibition was 57% (active).
With `O=C1Nc2ccccc2/C1=C/c1ccnc2ccccc12` the inhibition was 4.28% (inactive).
`Cn1cnnc1SCc1nnc(-c2ccccc2Br)o1` was tested, and the inhibition was 5.99% (inactive).
With `COCCn1c(SCC(=O)Nc2nc(C)cs2)nnc1C(C)C` the inhibition was -2.37% (inactive).
For `Cc1ccc(C2C(C#N)C(C#N)N3CCCN23)cc1` (configuration not stated), the inhibition was -13.7% (inactive).
`O=[N+]([O-])c1cc(Cl)cc(/C=N/NC(=S)Nc2cc(S(=O)(=O)N3CCOCC3)ccc2Cl)c1O` was tested, and the inhibition was 52.5% (active).
For `COc1ccc(CN2CC(C(=O)NC3CCCCC3)CC2=O)cc1` (configuration not stated), the inhibition was 1.62% (inactive).
In the case of `COc1ccccc1-c1oc2ccccc2c1C#CCCCCO`, the inhibition was -3.18% (inactive).
In the case of `CC(C)(CNC(=O)Cc1ccc(Cl)cc1Cl)N1CCOCC1`, the inhibition was 4.7% (inactive).
For `COC(=O)C1CCN(C(=O)c2cc(=O)[nH]c3ccccc23)CC1`, the inhibition was -5.36% (inactive).
For `Cc1ccc(S(=O)(=O)Nc2nc3ccccc3nc2N2CCc3ccccc3C2)cc1`, the inhibition was 12.7% (inactive).
`CC12CCC(C(=O)N(NC(=O)c3ccccc3O)C1=O)C2(C)C` (configuration not stated) was tested, and the inhibition was 42.7% (active).
`CC[C@@H](C)[C@H](NC(=O)CCc1c(C)c2cc3c4c(oc3c(C)c2oc1=O)CCCC4)C(=O)O` was tested, and the inhibition was 8.32% (inactive).
For `c1ccc2c(c1)CSc1sccc1C2=C1CCNCC1`, the inhibition was 8.84% (inactive).
For `Cc1c(NC(=O)C(C)OC(=O)c2c3c(nc4ccccc24)CCC(C)C3)c(=O)n(-c2ccccc2)n1C` (configuration not stated), the inhibition was -4.73% (inactive).
For `Cc1cccc(-c2c(NC(=O)c3ccco3)oc3ccc(Cl)cc3c2=O)c1`, the inhibition was -4.25% (inactive).
In the case of `CC1(C)CC(=O)C2=C(C1)NCN(CCCN1CCOCC1)C2`, the inhibition was -0.98% (inactive).
With `O=C(c1cccnc1)N(c1cc2sc(=O)oc2c2ccccc12)S(=O)(=O)c1ccccc1` the inhibition was 23.9% (inactive).
`Cc1ccc(C(=O)N/N=C/c2cccc3ccccc23)cn1` was tested, and the inhibition was -3.5% (inactive).
For `NC1=NC2(CCCCC2)N(c2ccc(F)cc2F)C(N)=N1`, the inhibition was 10.2% (inactive).
`CCCCC(NC(=O)c1cccc(Br)c1)C(=O)O` (configuration not stated) was tested, and the inhibition was -0.19% (inactive).
In the case of `Cc1sc(NC(=S)NC(=O)c2cccs2)nc1-c1ccc(CC(C)C)cc1`, the inhibition was -5.44% (inactive).
In the case of `O=C(Nn1c(-c2ccc(Cl)cc2)nc2ccccc2c1=O)c1cccnc1Cl`, the inhibition was 5.2% (inactive).
In the case of `COC(=O)c1cc(NS(=O)(=O)c2ccc3c(c2)c(=O)n(C)c(=O)n3C)cc(C(=O)OC)c1`, the inhibition was 3.04% (inactive).
For `Cc1cc(C)cc(OCC(=O)Nc2ccc(N3CCOCC3)cc2N2CCOCC2)c1`, the inhibition was 1.14% (inactive).
For `Cn1cnc2c1c(=O)n(Cc1ccccc1C#N)c(=O)n2C`, the inhibition was 2.03% (inactive).
In the case of `CC(C)(C)OC(=O)NCCCC1=CC2=CC(=O)C(C)(OC(=O)c3ccco3)C(=O)C2=CO1` (configuration not stated), the inhibition was 81.6% (active).
With `COc1ccccc1/C=C/C(=O)NC(=S)N1CCOCC1` the inhibition was -5.3% (inactive).
`CCNC(=S)N(CCN(CC)CC)Cc1cc2cc3c(cc2[nH]c1=O)OCCO3` was tested, and the inhibition was 13.5% (inactive).
In the case of `CCOc1cc(C(=S)N2CCOCC2)ccc1OS(=O)(=O)c1ccc(Br)cc1`, the inhibition was 2.62% (inactive).
With `Cc1cc(N2CCN(S(=O)(=O)c3ccc(C)c(C)c3)CC2)c2ccccc2n1` the inhibition was -2.07% (inactive).
`COC(=O)CN(c1cccc(C(C)=O)c1)S(C)(=O)=O` was tested, and the inhibition was 0.97% (inactive).
In the case of `COc1ccccc1NC(=O)CSc1nc2sc3c(c2c(=O)n1-c1ccccc1)CCN(C)C3`, the inhibition was -0.79% (inactive).
In the case of `COc1cc([C@H](Cc2ccccc2)NC(C)=O)oc(=O)c1`, the inhibition was 59.4% (active).
For `CCc1cc(CNC(=O)CC2C(=O)NCCN2Cc2ccccc2C(F)(F)F)on1` (configuration not stated), the inhibition was 17.3% (inactive).
In the case of `Cc1ccc(OCC(=O)Nc2ccccc2Sc2ccc(Cl)cc2)c([N+](=O)[O-])n1`, the inhibition was 3.45% (inactive).
With `O=C(CC1N=C2c3ccccc3N=C(SCc3ccccc3Cl)N2C1=O)NCc1ccco1` (configuration not stated) the inhibition was 19.4% (inactive).
